Source: PubChem BioAssay (National Center for Advancing Translational Sciences (NCATS))
This is one part of a sample in which hits are shown more often than they occur.
TbPYK inhibitor: blocks Trypanosoma brucei pyruvate kinase; Q57TT1; TbPYK enzyme, Kinase-Glo Plus ATP luminescence, 45 min; Potency, µM (top dose mostly 76.8 µM), most hits filed as inhibitors; hit rate 0.12% among 410,000; active means well fitted curve in the direction sought with a large enough effect; inconclusive means small, poorly fitted or top-dose-only effect, or another doubt; inactive means no such curve, though single readings can be large; an effect the other way counts as inactive or inconclusive; further: nearly all actives have a fitted effect of over 50% in size
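Enzyme and substrate buffer are dispensed first and compound is pin-transferred. ADP at 130 uM final then starts the reaction, which runs 45 min at room temperature. Detection reagent is added for 10 min before luminescence is imaged.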
SARS PLpro yeast: SARS-CoV PLP inhibition in yeast | S. cerevisiae expressing SARS-CoV PLpro, growth rescue | hit rate 0.19% among 330,000 | Potency, µM (series often up to 32.9 µM), usual class: activators; further: nearly all actives have a fitted effect of over 55% in size
LmPK inh: blocks Leishmania mexicana pyruvate kinase activity | Q27686 | purified LmPK, Kinase-Glo ATP luminescence, 1 h | Potency, µM (highest dose often 57.5 µM), hits mostly inhibitors | hit rate 0.37% among 290,000 | AID 1721; active means well fitted curve in the direction sought with a large enough effect; inconclusive means small, poorly fitted or top-dose-only effect, or another doubt; inactive means no such curve, though single readings can be large; an effect the other way counts as inactive or inconclusive
Target sequence (Q27686 whole entry, looked up): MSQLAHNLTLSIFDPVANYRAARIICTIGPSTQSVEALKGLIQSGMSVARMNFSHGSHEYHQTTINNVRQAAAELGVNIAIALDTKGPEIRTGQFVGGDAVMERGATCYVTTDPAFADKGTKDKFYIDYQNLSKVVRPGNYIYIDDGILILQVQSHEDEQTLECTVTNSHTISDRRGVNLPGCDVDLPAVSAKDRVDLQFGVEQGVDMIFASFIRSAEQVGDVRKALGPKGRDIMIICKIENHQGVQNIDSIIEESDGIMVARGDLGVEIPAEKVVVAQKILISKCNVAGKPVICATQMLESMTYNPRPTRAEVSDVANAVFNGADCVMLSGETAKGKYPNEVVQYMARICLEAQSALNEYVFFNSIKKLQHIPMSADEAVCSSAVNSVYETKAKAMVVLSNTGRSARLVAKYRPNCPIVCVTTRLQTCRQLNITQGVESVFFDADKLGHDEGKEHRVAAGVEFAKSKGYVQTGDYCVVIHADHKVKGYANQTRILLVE
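Purified LmPK (0.1 nM) converted ADP (0.1 mM) to ATP with PEP (0.5 mM) in imidazole buffer pH 7.2 with KCl and MgCl2, 1 h at room temperature. ATP was read by Kinase-Glo luminescence; data normalized to uninhibited and no-enzyme controls.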
Cycloheximide cs: counter-screen hit for Shiga toxin inhibitors, cycloheximide | cell reporter, cycloheximide protein synthesis inhibition counterscreen | max response, % | hit rate 12% among 300,000; in the data active means max response mostly above about 13%, no sharp cut-off; inactive means mostly below about 14%; further: read at 38.3 µM for the half of the compounds with a filed dose
Shiga inhibitor: blocks Shiga toxin action in Vero cells; Vero cells, Shiga toxin protein synthesis inhibition reporter; inhibition, % at 38.7 µM; hit rate 9.2% among 290,000; AID 2315; in the data active means inhibition mostly above about 28%, no sharp cut-off; inactive means mostly below about 43%
NS1 inh: blocks influenza NS1 protein function. Potency, µM (highest dose often 46.1 µM). hit rate 0.4% among 270,000; further: actives are rising curves; nearly all actives have a fitted effect of over 50% in size
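Read-out: OD600 growth recovery of NS1-expressing budding yeast. Cells grown overnight at 30C in -URA glucose medium, washed, resuspended and diluted 1:100 in 2% galactose assay medium, pH 6.0. Same strain lacking NS1 served as positive control.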
Hits are given with their value; . = inactive; ? = inconclusive; / = no result shown; [ ] = another dose, or the depositor's remark. Unless noted, the call rests on the fitted dose curve.

SMILES | TbPYK inhibitor | SARS PLpro yeast | LmPK inh | Cycloheximide cs | Shiga inhibitor | NS1 inh
CC(C)COCC(O)CCC(=O)NNC(=S)Nc1ccccc1 (configuration not stated) | . | . | . | . | . | .
CCN(C(=O)CN1C(=O)NC2(CCc3ccccc32)C1=O)C1CCCCC1 (configuration not stated) | . | . | / | / | / | /
CCOC(=O)/C=C/c1ccc2oc3ccccc3c(=O)c2c1 | . | . | . | 49 | 76 | .
COc1ccc(/C=N/NC(=O)CCn2nnc3ccccc32)cc1 | . | . | . | 20.3 | 53.3 | .
Cc1nn(-c2ccccc2)c(C)c1-c1ccccc1O | . | . | . | . | . | .
Cc1cccc(C)c1N(Cc1ccccc1F)S(C)(=O)=O | . | . | . | . | . | .
Cc1cc(C(=O)NN=C(CCC(=O)O)c2cccs2)c(C)o1 | . | . | / | / | / | /
CC(=NC1CCCCC1)C1=C(O)c2ccccc2C1=O | . | . | . | 46 | . | .
CCOc1cc2c(cc1O)C(=NO)CC1C2CCC2(C)C(O)CCC12 (configuration not stated) | . | / | / | / | / | /
CC(C)CC(=O)N1CCN(c2ccc([N+](=O)[O-])cc2Cl)CC1 | . | . | . | . | . | .
COc1ccc2c(c1)C(=O)c1ccccc1CO2 | . | . | . | 53 | 117 | .
O=C(CSc1ccccn1)Nc1ccc2c(c1)C(=O)c1ccccc1C2=O | . | . | . | 43 | . | .
Cc1ccc(N=Nc2c(N)n[nH]c2N)cc1 | . | . | . | 41.4 | 49.2 | .
CCc1cc(C(=O)NNC(=S)NC2CCCCC2)cs1 | . | . | . | 46 | 54 | .
O=C(/C=C/c1ccc(Cl)cc1)Nc1ccccc1N1CCOCC1 | . | . | . | . | . | .
COc1cc(/C=C2\C(C)=C(C#N)c3nc(N)c(C#N)c(C)c32)ccc1OCC(=O)O | . | . | . | . | . | .
CC1(C(=O)NS(=O)(=O)C2CC2)CCCN(C(=O)c2cccc(Cl)c2)C1 (configuration not stated) | . | / | / | / | / | /
O=C1Nc2ccccc2N=C(c2ccccc2)C1N(C(=O)c1ccnc2ccccc12)c1ccccc1 (configuration not stated) | . | / | / | / | / | /
COc1cc(NC(=O)c2csc3c2CCCC3)ncn1 | . | . | . | 40.2 | 52.7 | .
Cc1cc(C)cc(NC(=O)c2ccc(CN3CCc4ccccc4C3)cc2)c1 | . | . | . | . | . | .
CCOC(=O)C1CCCN(C(=O)CCc2nnc(-c3ccc(C(C)=O)s3)o2)C1 (configuration not stated) | . | . | . | 63 | 109 | .
CS(=O)(=O)c1ccc2nc(NC(=O)c3cccc([N+](=O)[O-])c3)sc2c1 | . | . | . | 30.8 | 75.4 | .
O=C(CCC(=O)Nc1ccc(F)cc1)N/N=C/c1ccccc1O | . | . | . | 24 | 73 | /
COc1ccc(C(=O)O/N=C(/C)c2cccs2)cc1 | 25µM | . | 3.5µM | 34 | 61 | .
CCc1nn(CC(=O)NCCCOC)c(=O)c2cc3ccccc3n12 | . | / | / | / | / | /
SMILES | TbPYK inhibitor | SARS PLpro yeast | LmPK inh | Cycloheximide cs | Shiga inhibitor | NS1 inh
C/C(=N\NC(=O)c1cccs1)c1ccncc1 | . | . | . | 36 | 107 | .
NC(=O)C1CC(=O)N(c2ccc(OCc3ccccc3Cl)cc2)C1 (configuration not stated) | . | . | . | 22.8 | 24.5 | .
O=C(CN1CCN(Cc2ccccc2Cl)CC1)N/N=C/C=C/c1ccco1 | . | . | . | . | . | .
COc1ccc(S(=O)(=O)N2CCOCC2)cc1NC(=O)CSc1ccc(F)cc1 | . | . | / | / | / | /
CN(Cc1nc(Cc2cccc(F)c2)no1)CC1COCCO1 (configuration not stated) | . | . | . | . | . | .
Cc1cccc(-c2noc(Cc3ccc(Cl)cc3)n2)c1 | . | . | . | 40 | . | .
COc1cc(N/N=C/c2ccc(N(C)C)cc2)ncn1 | . | . | ? | 45 | 97 | .
O=C(Nc1ccccc1)N1CCC2(CC1)CCN(C(=O)c1ccncc1)CC2 | . | / | / | / | / | /
Nc1nnc(SCCCC(=O)c2ccccc2)s1 | . | . | . | 23 | . | .
CCOC(=O)N1CCN(C(=O)CSCc2ccccc2)CC1 | . | . | . | 35 | . | .
CCSc1nc(-c2ccc(OC)cc2)n(-c2nc3ccccc3s2)n1 | . | . | . | 17 | . | .
NC(=O)c1ccccc1-c1noc(-c2ccccc2F)n1 | / | . | / | / | / | /
CC1CCN(C(=S)NCCc2ccccc2)CC1 | . | . | . | 30 | 82 | .
Cc1cccc(Nc2nc(-c3ccc(O)c(O)c3)cs2)n1 | . | . | ? | 42 | 85 | .
Cc1ccc2c(=O)c(C(=O)c3ccccc3)cn(CC(=O)Nc3ccccc3)c2n1 | . | / | / | / | / | /
Cc1cc(N)n(Cc2ccc(Cl)cc2)n1 | . | . | . | . | . | .
CCOc1ccccc1NC(=O)C1CCCN(S(=O)(=O)c2ccc(-n3cnnn3)cc2)C1 (configuration not stated) | . | . | . | . | . | .
COc1ccc(CCC(=O)Nc2cnc3ccccc3c2)cc1 | . | . | . | 32 | 79 | .
Cc1ccc(NC(=O)Nc2cccc(Cl)c2)c(C(=O)O)c1 | . | . | . | 24 | . | .
CCc1ccc(NS(=O)(=O)c2ccc3[nH]cc(C(=O)NC4CCCC4)c(=O)c3c2)cc1 | . | / | / | / | / | /
CC(=O)Nc1ccc(S(=O)(=O)Oc2ccc3c(c2)C(C)=CC(C)(C)N3)cc1 | / | . | . | 16.4 | . | .
CCC(C)C(NC(=O)OC(C)(C)C)C(=O)NC(C)C(N)=O (configuration not stated) | . | . | . | . | . | .
CC(C)(C)c1ccc(S(=O)(=O)NCc2ccc(C(=O)NCC3CCCO3)cc2)cc1 (configuration not stated) | . | . | . | . | . | .
CC1=CC(C)(C)Nc2ccc(OS(=O)(=O)c3ccc(C)cc3)cc21 | . | . | . | . | 40.2 | .
COc1cnn(-c2ccc(Br)cc2)c(=O)c1SCc1ccccc1 | . | . | . | 49 | 130 | .
SMILES | TbPYK inhibitor | SARS PLpro yeast | LmPK inh | Cycloheximide cs | Shiga inhibitor | NS1 inh
CCN(Cc1ccccc1)C(=O)Cn1c(=O)n(-c2ccc(Cl)cc2)c(=O)c2c(C)c(C(=O)N(C)C)sc21 | . | / | / | / | / | /
c1ccc2cc(OCc3nc4ccccc4[nH]3)ccc2c1 | . | . | . | 49 | 108 | .[9.22 µM]
Cc1cccc(OCC(=O)Nc2ccncc2)c1C | . | . | . | 12.4 | . | .
COc1ccc(C(=O)/C=C2/C(=O)Nc3ccccc32)cc1 | . | . | . | 20.6 | 58.0 | .
O=C(c1ccc2c(c1)N(Cc1c(F)cccc1Cl)C(=O)c1ccccc1S2)N1CCCC1 | . | / | / | / | / | /
COc1ccc(CCNC(=O)CSc2cn(CCNC(=O)c3cccc(C(F)(F)F)c3)c3ccccc23)cc1OC | . | / | / | / | / | /
